The text below walks through data of PubChem BioAssay (NCI).

Test systems include RPMI-8226 leukemia; OVCAR-8 ovarian; OVCAR-5 ovarian; OVCAR-4 ovarian; SK-OV-3 ovarian; IGROV1 ovarian; OVCAR-3 ovarian; HS 578T breast; NCI/ADR-RES ovarian; T-47D breast; BT-549 breast; MDA-MB-435 melanoma; SW-620 colon; HCC-2998 colon; KM12 colon; MCF7 breast.
Experiment in all cases: NCI-60 one-dose screen, 48 h (100 = growth as untreated, 0 = no growth, -100 = all killed)
Another assay relates to SR leukemia. To be noted: 10 µM unless noted.
For a further assay, the system named is HCT-116 colon. The following applies: 10 µM unless noted.

Structures are written as SMILES. Where “and” joins values, the source holds several entries; their conditions need not be identical. Identical values can stand only once. This is part of a sample that, as a whole, favours compounds with a hit. Of some 83,000 tested, about 20% had one in any assay.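 Results are percent growth after 48 hours of single-concentration exposure. 100 means growth as in untreated cells, lower positive values show inhibition; negative values down to -100 show cell death.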 Values without a mark were called inactive. Calls of active or inactive are those of the source. Rule for the calls: active = growth percent below 10; inactive = the rest.

Consider `O=c1ccn2c(n1)OC1CC2OC1COC(c1ccccc1)(c1ccccc1)c1ccccc1` (centres undefined), for which the growth with RPMI-8226 leukemia (10 µM) is 106%; with RPMI-8226 leukemia (100 µM), 58.2%; with OVCAR-8 ovarian (10 µM), 98.7%; in the assay with OVCAR-8 ovarian (100 µM) it was 84.6%; with OVCAR-5 ovarian (10 µM), 102%; in the assay with OVCAR-5 ovarian (100 µM), 101%. The growth with OVCAR-4 ovarian (10 µM) was 110%; in the assay with OVCAR-4 ovarian (100 µM), 84.7%; in the assay on SK-OV-3 ovarian (10 µM) it was 101%; in the assay on SK-OV-3 ovarian (100 µM) it was 70.9%; with IGROV1 ovarian (10 µM) it was 115%; in the assay on IGROV1 ovarian (100 µM) it was 85.4%. Further, the growth with OVCAR-3 ovarian (10 µM) is 126%; in the assay on OVCAR-3 ovarian (100 µM) it was 102%; with HS 578T breast (10 µM) it was 121%; in the assay with HS 578T breast (100 µM), 95.1%; in the assay on NCI/ADR-RES ovarian (10 µM) it was 112%; with NCI/ADR-RES ovarian (100 µM), 103%. Besides, the growth with T-47D breast (10 µM) was 109%; in the assay on T-47D breast (100 µM), 102%; in the assay with BT-549 breast (10 µM) it was 123%; in the assay with BT-549 breast (100 µM), 88.4%; in the assay on MDA-MB-435 melanoma (10 µM), 103%; with MDA-MB-435 melanoma (100 µM) it was -4.08% (active). For the same compound, the growth in the assay on SW-620 colon (10 µM) was 108%; with SW-620 colon (100 µM), 90.4%; with HCC-2998 colon (10 µM) it was 106%; in the assay with HCC-2998 colon (100 µM), 100%; in the assay with KM12 colon (10 µM), 117%; in the assay with KM12 colon (100 µM) it was 96.3%.
For the compound `CC(=O)Nc1ccc2oc(=O)ccc2c1`, the growth in the assay with SR leukemia is 82.3%; in the assay on OVCAR-8 ovarian (10 µM unless noted), 106%; in the assay with OVCAR-5 ovarian (10 µM unless noted), 102%; in the assay with OVCAR-4 ovarian (10 µM unless noted), 106%; with SK-OV-3 ovarian (10 µM unless noted) it was 102%; in the assay on IGROV1 ovarian (10 µM unless noted) it was 105%. The growth in the assay on OVCAR-3 ovarian (10 µM unless noted) was 110%; in the assay with HS 578T breast (10 µM unless noted), 109%; with NCI/ADR-RES ovarian (10 µM unless noted) it was 116%; with T-47D breast (10 µM unless noted), 85.3%; with BT-549 breast (10 µM unless noted) it was 89.8%; in the assay on MDA-MB-435 melanoma (10 µM unless noted), 105%. Further, the growth in the assay on SW-620 colon (10 µM unless noted) is 107%; in the assay with MCF7 breast (10 µM unless noted) it was 110%; with HCC-2998 colon (10 µM unless noted) it was 110%; with KM12 colon (10 µM unless noted), 100%.
In the case of `CCC(=O)Oc1ccc(OCc2ccccc2)cc1`, the growth in the assay with SR leukemia was 80.9% and 97.4%; in the assay on RPMI-8226 leukemia (10 µM unless noted), 89.6% and 90.6%; with OVCAR-8 ovarian (10 µM unless noted), 87.7% and 69.1%; in the assay with OVCAR-5 ovarian (10 µM unless noted), 113% and 119%; in the assay with SK-OV-3 ovarian (10 µM unless noted), 105% and 101%; with IGROV1 ovarian (10 µM unless noted) it was 92.8% and 82%. The growth was 95% and 104% in the assay with OVCAR-3 ovarian (10 µM unless noted); 98.3% and 97.3% with HS 578T breast (10 µM unless noted); 66.6% and 65% with NCI/ADR-RES ovarian (10 µM unless noted); 113% and 89.5% in the assay with T-47D breast (10 µM unless noted); 73.4% in the assay with BT-549 breast (10 µM unless noted); 96.9% and 82.1% in the assay on MDA-MB-435 melanoma (10 µM unless noted). In addition, the growth is 90.2% and 79.7% with SW-620 colon (10 µM unless noted); 91.4% and 88.5% in the assay on MCF7 breast (10 µM unless noted); 99.7% and 102% with HCT-116 colon; 84.4% and 87.7% with HCC-2998 colon (10 µM unless noted); 86.5% and 89.6% in the assay on KM12 colon (10 µM unless noted).
As for `C#CCOC(=O)C(N)CS` (centres undefined), the growth was 102% with SR leukemia; 110% in the assay with OVCAR-8 ovarian (10 µM unless noted); 79.9% in the assay with OVCAR-5 ovarian (10 µM unless noted); 101% in the assay on OVCAR-4 ovarian (10 µM unless noted); 101% with SK-OV-3 ovarian (10 µM unless noted); 104% in the assay on IGROV1 ovarian (10 µM unless noted). The growth is 103% in the assay on OVCAR-3 ovarian (10 µM unless noted); 137% in the assay on HS 578T breast (10 µM unless noted); 102% with NCI/ADR-RES ovarian (10 µM unless noted); 119% in the assay with T-47D breast (10 µM unless noted); 108% in the assay on BT-549 breast (10 µM unless noted); 96.6% with MDA-MB-435 melanoma (10 µM unless noted). The growth in the assay with SW-620 colon (10 µM unless noted) is 97.1%; with MCF7 breast (10 µM), 93%; with MCF7 breast (100 µM) it was 90.4% and 76.4%; in the assay with HCT-116 colon, 101%; with HCC-2998 colon (10 µM unless noted), 107%; with KM12 colon (10 µM unless noted) it was 102%.
Take `N#Cc1c[nH]n2ccnc12`: the growth with RPMI-8226 leukemia (10 µM unless noted) is 112%; in the assay with OVCAR-8 ovarian (10 µM unless noted) it was 98.2%; in the assay on OVCAR-5 ovarian (10 µM unless noted) it was 107%; with OVCAR-4 ovarian (10 µM unless noted), 118%; with SK-OV-3 ovarian (10 µM unless noted), 95.3%; in the assay with IGROV1 ovarian (10 µM unless noted), 93.1%. Besides, the growth in the assay on OVCAR-3 ovarian (10 µM unless noted) was 110%; in the assay with HS 578T breast (10 µM unless noted), 117%; in the assay with NCI/ADR-RES ovarian (10 µM unless noted), 105%; with T-47D breast (10 µM unless noted), 92.3%; with BT-549 breast (10 µM unless noted), 98.3%; in the assay on MDA-MB-435 melanoma (10 µM unless noted), 114%. The growth is 119% with SW-620 colon (10 µM unless noted); 102% in the assay on MCF7 breast (10 µM unless noted); 95.2% in the assay on HCT-116 colon; 113% with HCC-2998 colon (10 µM unless noted); 109% in the assay on KM12 colon (10 µM unless noted).
Turning to `COc1ccc(CCN=Cc2ccc(Cl)cc2)cc1OC`, the growth is 108% in the assay with RPMI-8226 leukemia (10 µM unless noted); 104% with OVCAR-8 ovarian (10 µM unless noted); 119% in the assay with OVCAR-5 ovarian (10 µM unless noted); 110% in the assay on OVCAR-4 ovarian (10 µM unless noted); 112% in the assay with SK-OV-3 ovarian (10 µM unless noted); 105% in the assay with IGROV1 ovarian (10 µM unless noted). Further, the growth was 115% in the assay on OVCAR-3 ovarian (10 µM unless noted); 106% in the assay with HS 578T breast (10 µM unless noted); 106% with NCI/ADR-RES ovarian (10 µM unless noted); 97% in the assay on T-47D breast (10 µM unless noted); 107% with BT-549 breast (10 µM unless noted); 113% with MDA-MB-435 melanoma (10 µM unless noted). The growth in the assay on SW-620 colon (10 µM unless noted) was 102%; with MCF7 breast (10 µM unless noted), 96.1%; with HCC-2998 colon (10 µM unless noted), 105%; in the assay with KM12 colon (10 µM unless noted), 102%.
